A selection: hits, their analogues and other compounds. The true share with any hit is near 2.2%.
miR122 inh: blocks miR-122 activity in Huh7 sensor cells | AID 602342 | activation (reporter increase), % at 12.5 µM | Huh7 miR-122 Renilla luciferase sensor, 48 h; neutral wells = 0, positive control = 100 | 0.3% of 340,000 active;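 active = mean replicate activation score at least 90 and every replicate individually at or above 90; inconclusive = only one of the two criteria met; inactive = neither criterion met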;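 also: higher luciferase means less miR-122 activity so hits act as miR-122 inhibitors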
DENV2 CPE rescue: protects cells from dengue virus 2 cytopathic effect | DENV2-infected cells, cytopathic effect rescue, plate reader | CPE inhibition, % at 9.99 µM | 1.7% of 350,000 active; in the data active = CPE inhibition above about 20%, passing the limit was not always enough; inconclusive = no clear call, values can overlap the other calls; tested in BHK-21 cells;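 also: 0% = median of neutral control wells and 100% = median of positive control wells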
PGC1a acetyl inh: modulators of PGC1a acetylation. U2OS PGC1a acetylation, AlphaScreen anti-acetyl-lysine; with virally co-expressed GCN5 acetyltransferase. inhibition, % at 15.6 µM. 0.17% of 350,000 active. AID 651687;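 active = every replicate shows inhibition of at least 40%; inconclusive = mean inhibition at least 40% but some replicate below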;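 also: 0% = neutral control wells and 100% = positive control wells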
PvdQ inh: P. aeruginosa PvdQ acylase inhibition; purified PvdQ acylase, fluorescence plate reader; inhibition, % at 10 µM; 0.063% of 340,000 active; AID 488965; in the data active = inhibition above about 30%, passing the limit was not always enough; inconclusive = no clear call, values can overlap the other calls;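 also: 0% = vehicle neutral wells and 100% = reference inhibitor wells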
C2C12 statin: protects C2C12 myotubes from simvastatin toxicity | 0.78% of 330,000 active | ATP luminescence, 48 h; scaled: DMSO 0, geranylgeraniol control 100 | rescue of ATP level, % at 7.49 µM | AID 602340;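 active = mean ATP rescue above about 67%, or every replicate alone reaching that limit, limit read from the data, passing the limit was not always enough; inconclusive = no clear call, values can overlap the other calls; inactive = mean under the limit and some replicate under it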;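 also: myotubes were challenged with 10 µM simvastatin during compound exposure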
* marks the source's active call; other numbers are inactive results; [ ] = another dose, or the depositor's remark.

`C[C@H](CO)N1C[C@H](C)[C@H](CN(C)CC2CC2)Oc2c(cccc2N(C)C)C1=O` gave miR122 inh 7.8[16.7 µM], DENV2 CPE rescue 43.8*, PGC1a acetyl inh 3.1 and C2C12 statin 10.8.
`O=C(C[C@@H]1CC[C@H]2[C@@H](COC[C@H](O)CN2C(=O)Nc2cc(Cl)cc(Cl)c2)O1)N1CCCCC1` gave miR122 inh -2.3[16.7 µM], DENV2 CPE rescue -14.4, PGC1a acetyl inh 4.3 and C2C12 statin -8.1.
`C[C@H]1CCCCO[C@@H](CN(C)C(=O)NC2CCCCC2)[C@@H](C)CN([C@@H](C)CO)C(=O)c2cc(NC(=O)Nc3cccc4ccccc34)ccc2O1` gave miR122 inh 3.0[16.7 µM], DENV2 CPE rescue 1.4, PGC1a acetyl inh 0.9 and C2C12 statin 95.7*.
For C/C(=N/NC(=O)c1cc2ccccc2cc1O)C1C(=O)c2ccccc2C1=O the results were miR122 inh 2.0, PGC1a acetyl inh -0.2, PvdQ inh 6.0 and C2C12 statin -12.1.
For CC1=CC(C)(C)N2C(=O)C3(C(C#N)=C(N)OC4=C3C(=O)CC(C)(C)C4)c3c(C)c(C)cc1c32 (stereo not given) the results were miR122 inh 8.4, DENV2 CPE rescue -10.2, PGC1a acetyl inh -16.6, PvdQ inh -13.6 and C2C12 statin 92.4*.
`CC(C)C#Cc1ccc2c(c1)O[C@H](CN(C)C(=O)NC(C)C)[C@H](C)CN([C@@H](C)CO)S2(=O)=O` gave miR122 inh 4.1[16.7 µM], DENV2 CPE rescue -6.8, PGC1a acetyl inh -14.0 and C2C12 statin -4.9.
For O=C(Cc1coc(-c2ccc(F)cc2)n1)Nc1ccccc1 the results were miR122 inh -8.0, PGC1a acetyl inh -8.5, PvdQ inh 6.5 and C2C12 statin 106.1*.
CC1=CCC[C@H]2[C@H](C1)C(=O)C[C@@H](C)[C@]2(C)CC/C(=C/CO)CO was read as miR122 inh 3.5, DENV2 CPE rescue 23.9*, PGC1a acetyl inh -7.5, PvdQ inh 0.8 and C2C12 statin -0.8.
For CN(C)C(=O)C[C@@H]1CC[C@H]2[C@@H](COC[C@@H](O)CN2CC2CCCC2)O1 the results were miR122 inh 8.0[16.7 µM], DENV2 CPE rescue -2.0, PGC1a acetyl inh 6.4 and C2C12 statin 4.5.
`COc1ccc(Nc2ccc(S(=O)(=O)N3CCCCC3)cc2[N+](=O)[O-])cc1` gave miR122 inh -18.5 and PvdQ inh 6.6.
Screening C/C=C/c1cnc2c(c1)C(=O)N([C@@H](C)CO)C[C@H](C)[C@H](CN(C)S(=O)(=O)c1cn(C)cn1)O2 returned miR122 inh 5.8[16.7 µM], DENV2 CPE rescue 9.9, PGC1a acetyl inh 9.6 and C2C12 statin 6.3.
For COc1ccc(NC(=O)Nc2ccc3c(c2)C(=O)N([C@@H](C)CO)C[C@H](C)[C@H](CN(C)Cc2ccc(C(=O)O)cc2)OCCCC[C@@H](C)O3)cc1 the results were miR122 inh -5.7[16.7 µM], DENV2 CPE rescue 59.4* and PGC1a acetyl inh 10.4.
Screening CC(=O)N1CC2(C1)[C@H](c1ccc(-c3ccc(C#N)cc3)cc1)[C@H](CO)N2CCC(F)(F)F returned DENV2 CPE rescue 33.3* and PGC1a acetyl inh -0.9.
For N#C[C@H]1[C@@H](c2ccc(C3=CCCCC3)cc2)[C@H](CO)N1S(=O)(=O)c1cccc(F)c1 the results were DENV2 CPE rescue -11.3, PGC1a acetyl inh 3.9 and C2C12 statin -47.9.
C[C@@H]1CN([C@@H](C)CO)C(=O)c2cc(NS(C)(=O)=O)ccc2O[C@H]1CN(C)S(=O)(=O)c1cccs1 was read as miR122 inh -5.5[16.7 µM], DENV2 CPE rescue inconclusive, PGC1a acetyl inh 3.3 and C2C12 statin -11.7.
Screening C[C@H](CO)N1C[C@H](C)[C@@H](CN(C)C(=O)Nc2ccc(F)cc2)Oc2ccc(NC(=O)Nc3ccc4c(c3)OCO4)cc2CC1=O returned miR122 inh 4.5[16.7 µM], DENV2 CPE rescue 8.9, PGC1a acetyl inh -1.8 and C2C12 statin -17.9.
Screening Cc1ccc(S(=O)(=O)Nc2ccc3c(c2)C(=O)N([C@H](C)CO)C[C@H](C)[C@@H](CN(C)C(=O)c2ccncc2)OCCCC[C@@H](C)O3)cc1 returned miR122 inh 3.5[16.7 µM], DENV2 CPE rescue -7.8, PGC1a acetyl inh -6.2 and C2C12 statin -19.2.
For CCNC(=O)[C@H]1[C@H](CO)[C@H]2Cn3c(ccc(-c4cccc(OC)c4)c3=O)[C@H]2N1C(=O)NC(C)C the results were miR122 inh 3.2[16.7 µM], DENV2 CPE rescue 31.1*, PGC1a acetyl inh -1.5 and C2C12 statin 17.1.
CCOC(=O)c1[nH]c2ccccc2c1NC(=O)c1ccc2c(c1)OCO2 was read as miR122 inh 3.2, DENV2 CPE rescue 40.3*, PGC1a acetyl inh -2.0, PvdQ inh 8.0 and C2C12 statin 3.3.
Screening COc1ccc(/C=N/Nc2cc(C)nc3ccccc23)cc1 returned DENV2 CPE rescue -29.3, PvdQ inh 1.9 and C2C12 statin -34.3.
For C[C@@H]1CN([C@H](C)CO)C(=O)c2cc(NS(=O)(=O)c3cccs3)ccc2O[C@@H](C)CCCCO[C@@H]1CN(C)C(=O)CCC(F)(F)F the results were miR122 inh -5.1[16.7 µM], DENV2 CPE rescue 31.0* and PGC1a acetyl inh 7.9.
For C[C@H](CO)N1C[C@H](C)[C@@H](CN(C)C(=O)c2ccc(F)cc2)Oc2ncc(Br)cc2C1=O the results were miR122 inh 21.1[16.7 µM], PGC1a acetyl inh -7.7 and C2C12 statin -1.7.
Screening CS(=O)(=O)Nc1ccc(C(=O)NCCSC2CCCCC2)cc1 returned miR122 inh -3.0, DENV2 CPE rescue -5.6, PGC1a acetyl inh 12.4 and PvdQ inh -19.0.
Screening CN(C)/C=C/C(=O)c1ccc(N2CCN(c3ncc(C(F)(F)F)cc3Cl)CC2)cc1 returned miR122 inh 5.7, PGC1a acetyl inh 29.6, PvdQ inh -5.6 and C2C12 statin 133.6*.
For O=C(CCCN1C(=O)/C(=C\c2cccs2)SC1=S)Nc1cccnc1 the results were miR122 inh 2.3, DENV2 CPE rescue 29.7*, PGC1a acetyl inh -1.9 and PvdQ inh -4.2.
C[C@H](CO)N1C[C@H](C)[C@H](CN(C)Cc2ccc3c(c2)OCO3)Oc2ccc(NC(=O)CCCCCC(=O)Nc3ccccc3N)cc2C1=O was read as DENV2 CPE rescue -3.9 and PGC1a acetyl inh -2.0.
Screening COc1ccccc1CNS(=O)(=O)c1cc(-c2cc(C)no2)ccc1C(C)C returned miR122 inh 106.9*, DENV2 CPE rescue -6.9, PGC1a acetyl inh -5.2, PvdQ inh -13.0 and C2C12 statin 2.9.
Screening C[C@H]1CN([C@@H](C)CO)C(=O)Cc2cc(NC(=O)Nc3ccc4c(c3)OCO4)ccc2O[C@H]1CN(C)C(=O)Nc1ccc(F)cc1 returned miR122 inh -7.0[16.7 µM], DENV2 CPE rescue -6.0, PGC1a acetyl inh 5.9 and C2C12 statin -10.0.
`CCNC(=O)C[C@H]1CC[C@H]2[C@H](COc3ccc(NC(=O)Nc4ccccc4Cl)cc3C(=O)N2C)O1` gave miR122 inh 0.0[16.7 µM], DENV2 CPE rescue -9.4, PGC1a acetyl inh -2.2 and C2C12 statin 8.7.
For COCCNC(=O)CS(=O)Cc1nc(-c2ccc(Cl)cc2)oc1C (stereo not given) the results were miR122 inh -1.7, DENV2 CPE rescue 63.6*, PGC1a acetyl inh -2.8, PvdQ inh -9.4 and C2C12 statin -11.1.
